Active and inactive are the calls of the source. The call rests on the fitted dose curve; in most records, active means well fitted curve in the direction sought with a large enough effect in the repeat runs; inconclusive means weak or mixed curves; inactive means flat fitted curve, though single readings scatter.
Experiment: qHTS assay to test for compound auto fluorescence at 460 nm (blue) in HepG2 cell free culture (AID 720685)
Conditions: Cell-free culture medium, blue autofluorescence 405/460 nm; series mostly up to 91.3 µM; fluorescence, % of fluorescent control: at the top concentration
Procedure, shortened: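 Compound (23 nL) or DMSO pinned into cell-free MEM with 10% FBS; blue fluorescence read at 405/460 nm excitation/emission, expressed as auto-fluorescence equivalency to triamterene.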
On the % scale 0 is the no-effect control and ±100 the full control effect.

Structure (SMILES) | fluorescence, % of fluorescent control | Potency
C=C(C)C(=O)OCCC(F)(F)C(F)(F)C(F)(F)C(F)(F)C(F)(F)C(F)(F)F | -0.0384% (inactive) | 
COC1CCC=CO1 (stereo not drawn) | 0.112% (inactive) | 
CNCc1ccc(NC(=O)c2c[nH]c3c2C(=O)CCC3)cc1 | -0.0014% (inactive) | 
Cc1ccc(NC(=O)N(C)C)cc1NC(=O)N(C)C | 0.0326% (inactive) | 
N[C@@H](Cc1cc(I)c(O)c(I)c1)C(=O)O | 0.159% [at 46 µM] (inactive) | 
CCC(C)(C)C(=O)O | 0.1% (inactive) | 
CNS(=O)(=O)c1cc(C(=O)N2CCC(CCN3C4CCC3CC(n3c(C)nc5ccccc53)C4)(c3cccc(F)c3)CC2)c(Cl)cc1F (stereo not drawn) | 0.0747% (inactive) | 
O=[N+]([O-])c1ccc2ncccc2c1 | -0.122% (inactive) | 
C[C@@H]1[C@H](O)[C@@H](C)/C=C/C=C\C=C\C=C\C=C\C=C\C=C\[C@H](O[C@@H]2O[C@H](C)[C@@H](O)[C@H](N)[C@@H]2O)C[C@@H]2O[C@](O)(C[C@@H](O)C[C@@H](O)[C@H](O)CC[C@@H](O)C[C@@H](O)CC(=O)O[C@H]1C)C[C@H](O)[C@H]2C(=O)O (stereo in doubt) |  | inactive
COc1cc(C(C)=O)ccc1OCCCN1CCC(c2noc3cc(F)ccc23)CC1 | -0.2% [at 46 µM] (inactive) | 
CC(C)(C)NCC(O)COc1cccc2c1C[C@H](O)[C@H](O)C2 (stereo partly drawn) | 0.0077% [at 18.6 µM] (inactive) | 
Nc1ccn([C@H]2CS[C@@H](CO)O2)c(=O)n1 |  | inactive
Cc1cc([N+](=O)[O-])ccc1N | 0.0515% (inactive) | 
CC1CCCO1 (stereo not drawn) | 0.0099% (inactive) | 
O=C1OC(=O)c2c(Br)c(Br)c(Br)c(Br)c21 | -0.0987% (inactive) | 
Oc1ccc2c(c1)Cc1ccccc1-2 | -0.0185% (inactive) | 
CC(C)COC(=O)c1ccc(O)cc1 | 0.14% (inactive) | 
CN1CCCN(C(c2ccccc2)c2ccc(Cl)cc2)CC1 (stereo not drawn) | 0.0423% [at 46 µM] (inactive) | 

Structure (SMILES) | fluorescence, % of fluorescent control | Potency
CC[C@H]1OC(=O)[C@H](C)[C@@H](O[C@H]2C[C@@](C)(OC)[C@@H](O)[C@H](C)O2)[C@H](C)[C@@H](O[C@@H]2O[C@H](C)C[C@H](N(C)C)[C@H]2O)[C@](C)(O)C[C@@H](C)CN(C)[C@H](C)[C@@H](O)[C@]1(C)O |  | inactive
O=C(O)c1ccc(O)cc1O | -0.0967% (inactive) | 
Nc1cccc2c(N)cccc12 | 0.675% (inactive) | 
C=CCOC(=O)COCCC(C)C | 0.0233% (inactive) | 
CC(C(=O)O)c1ccc(C(=O)c2cccs2)cc1 (stereo not drawn) | -0.005% [at 18.6 µM] (inactive) | 
CC(=O)N[C@@H](Cc1ccc(O)cc1)C(=O)O | 0.0301% [at 46 µM] (inactive) | 
O=C(c1ccccc1)C1CCC1 | 0.0719% (inactive) | 
CCCCCCCC(=O)OCCCCCC | -0.135% (inactive) | 
CCC(Cl)CC(Cl)C(Cl)C(Cl)C(Cl)C(C)Cl (stereo not drawn) | 0.066% [at 13.4 µM] (inactive) | 
CCSC(=O)N(CC)CC | 0.0067% (inactive) | 
COc1ccc(C2C(=O)c3ccccc3C2=O)cc1 | -0.0064% [at 46 µM] (inactive) | 
CCCCCCCC/C=C\CCCCCCCC(=O)OCCO | 0.0607% [at 95.7 µM] (inactive) | 
CCCCCc1ccco1 | 0.491% (inactive) | 
COc1ccc(CCN(C)CCCN2CCc3cc(OC)c(OC)cc3CC2=O)cc1OC | -0.0336% [at 46 µM] (inactive) | 
CC(C)(C)S | 0.197% [at 95.7 µM] (inactive) | 
O=C(Oc1ccccc1)c1ccc2ccccc2c1O | 0.504% (inactive) | 
CC(C)(O)CCc1ccccc1 | 0.0595% (inactive) | 
CC(=O)OCC(C)C | 0.0152% (inactive) | 

Experiment: qHTS assay to test for compound auto fluorescence at 535 nm (green) in HepG2 cell free culture (AID 720686)
Conditions: Cell-free medium, green autofluorescence 485/535 nm; series mostly up to 91.3 µM; fluorescence, % of fluorescein control: at the top concentration

Structure (SMILES) | fluorescence, % of fluorescein control | outcome
C=C(C)C(=O)OCCC(F)(F)C(F)(F)C(F)(F)C(F)(F)C(F)(F)C(F)(F)F | 0.0073% (inactive) | 
COC1CCC=CO1 (stereo not drawn) | 0.0053% (inactive) | 
CNCc1ccc(NC(=O)c2c[nH]c3c2C(=O)CCC3)cc1 | 0.0249% (inactive) | 
Cc1ccc(NC(=O)N(C)C)cc1NC(=O)N(C)C | 0.0123% (inactive) | 
N[C@@H](Cc1cc(I)c(O)c(I)c1)C(=O)O | 0.0143% [at 46 µM] (inactive) | 
CCC(C)(C)C(=O)O | -0.101% (inactive) | 
CNS(=O)(=O)c1cc(C(=O)N2CCC(CCN3C4CCC3CC(n3c(C)nc5ccccc53)C4)(c3cccc(F)c3)CC2)c(Cl)cc1F (stereo not drawn) | 0.0063% (inactive) | 
O=[N+]([O-])c1ccc2ncccc2c1 | 0.024% (inactive) | 
C[C@@H]1[C@H](O)[C@@H](C)/C=C/C=C\C=C\C=C\C=C\C=C\C=C\[C@H](O[C@@H]2O[C@H](C)[C@@H](O)[C@H](N)[C@@H]2O)C[C@@H]2O[C@](O)(C[C@@H](O)C[C@@H](O)[C@H](O)CC[C@@H](O)C[C@@H](O)CC(=O)O[C@H]1C)C[C@H](O)[C@H]2C(=O)O (stereo in doubt) |  | inactive
COc1cc(C(C)=O)ccc1OCCCN1CCC(c2noc3cc(F)ccc23)CC1 | 0.0269% [at 46 µM] (inactive) | 
CC(C)(C)NCC(O)COc1cccc2c1C[C@H](O)[C@H](O)C2 (stereo partly drawn) | -0.0012% [at 18.6 µM] (inactive) | 
Nc1ccn([C@H]2CS[C@@H](CO)O2)c(=O)n1 |  | inactive
Cc1cc([N+](=O)[O-])ccc1N | -0.0185% (inactive) | 
CC1CCCO1 (stereo not drawn) | -0.0014% (inactive) | 
O=C1OC(=O)c2c(Br)c(Br)c(Br)c(Br)c21 | -0.0913% (inactive) | 
Oc1ccc2c(c1)Cc1ccccc1-2 | -0.088% (inactive) | 
CC(C)COC(=O)c1ccc(O)cc1 | 0.0354% (inactive) | 
CN1CCCN(C(c2ccccc2)c2ccc(Cl)cc2)CC1 (stereo not drawn) | 0.0082% [at 46 µM] (inactive) | 
CC[C@H]1OC(=O)[C@H](C)[C@@H](O[C@H]2C[C@@](C)(OC)[C@@H](O)[C@H](C)O2)[C@H](C)[C@@H](O[C@@H]2O[C@H](C)C[C@H](N(C)C)[C@H]2O)[C@](C)(O)C[C@@H](C)CN(C)[C@H](C)[C@@H](O)[C@]1(C)O |  | inactive

Structure (SMILES) | fluorescence, % of fluorescein control | outcome
O=C(O)c1ccc(O)cc1O | 0.0105% (inactive) | 
Nc1cccc2c(N)cccc12 | 0.331% (inactive) | 
C=CCOC(=O)COCCC(C)C | 0.0654% (inactive) | 
CC(C(=O)O)c1ccc(C(=O)c2cccs2)cc1 (stereo not drawn) | -0.0792% [at 18.6 µM] (inactive) | 
COc1cc(OC)c2ccc(=O)oc2c1 | 0.04% (inactive) | 
CC(=O)N[C@@H](Cc1ccc(O)cc1)C(=O)O | 0.0396% [at 46 µM] (inactive) | 
O=C(c1ccccc1)C1CCC1 | 0.0141% (inactive) | 
CCCCCCCC(=O)OCCCCCC | -0.0175% (inactive) | 
CCC(Cl)CC(Cl)C(Cl)C(Cl)C(Cl)C(C)Cl (stereo not drawn) | -0.002% [at 13.4 µM] (inactive) | 
CCSC(=O)N(CC)CC | -0.102% (inactive) | 
COc1ccc(C2C(=O)c3ccccc3C2=O)cc1 | 0.0011% [at 46 µM] (inactive) | 
CCCCCCCC/C=C\CCCCCCCC(=O)OCCO | -0.0192% [at 95.7 µM] (inactive) | 
CCCCCc1ccco1 | 0.147% (inactive) | 
COc1ccc(CCN(C)CCCN2CCc3cc(OC)c(OC)cc3CC2=O)cc1OC | -0.106% [at 46 µM] (inactive) | 
CC(C)(C)S | 0.0201% [at 95.7 µM] (inactive) | 
O=C(Oc1ccccc1)c1ccc2ccccc2c1O | 0.0442% (inactive) | 
CC(C)(O)CCc1ccccc1 | 0.0126% (inactive) | 
CC(=O)OCC(C)C | -0.0849% (inactive) | 
